# Laboratory results from the supplement of paper PMC12350171.
# Counter-ions that a name gives are not always drawn. A number with no mark means an inactive call.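 The calls were made as follows: active = normalised median growth AUC below 0.1 of DMSO control; inactive = AUC 0.1 or higher.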
# Tests used:
# Assay in all cases: growth AUC normalised to DMSO control (median) (fraction of control); higher = less growth inhibition, active = hit call of the paper
# Details in all cases: 20 µM
# P. vulgatus RND KO = system: P. vulgatus RND KO
# How it was run: (§1)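 For normalised area under the curve, growth curves were truncated at entry into stationary phase, integrated by the trapezoidal rule and divided against vehicle wells on the same plate. The curves came from strains passaged twice overnight without oxygen and then grown in mGAM in 96-well plates at a starting OD578 of 0.01. Each well held an approved-drug library compound at 20 μM with 1% DMSO, and OD578 was read hourly for 24 h in an anaerobic incubator. Values are medians of three biological replicates.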
# P. vulgatus WT = system: P. vulgatus WT
# How it was run: as §1
# [1] = system: S. enterica typhimurium WT
# How it was run: as §1
# [2] = system: S. enterica typhimurium tolC KO
# How it was run: as §1
# 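Also: active when median AUC fell below 0.1.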
SMILES,growth AUC normalised to DMSO control (P. vulgatus RND KO),growth AUC normalised to DMSO control (P. vulgatus WT),growth AUC normalised to DMSO control [1],growth AUC normalised to DMSO control [2]
C[C@H]1COc2c(N3CCN(C)CC3)c(F)cc3c(=O)c(C(=O)O)cn1c23 [Levofloxacin],0.014 (active),0.0149 (active),0.00504 (active),0.00559 (active)
Cc1ccsc1C(=CCCN1CCC[C@@H](C(=O)O)C1)c1sccc1C [Tiagabine hydrochloride],0.999,0.984,1,1
Cc1ccc2c([nH]c(=O)c3c(=O)cc(C(=O)OCCC(C)C)oc32)c1C [Repirinast],0.94,0.943,1.01,0.924
CCCNC(C)(C)C(=O)Nc1ccccc1C [Quatacaine],1.01,1.03,1,0.975
CC(C)(C)NC(=O)[C@@H]1CN(Cc2cccnc2)CCN1C[C@@H](O)C[C@@H](Cc1ccccc1)C(=O)N[C@H]1c2ccccc2C[C@H]1O [Indinavir sulfate],1,0.984,0.997,0.994
C[C@]12CCC3=C4CCC(=O)C=C4CC[C@H]3[C@@H]1CC[C@@]2(O)CC#N [Dienogest],1.03,1.04,1.02,1.02
CC(C)Oc1ccc2c(=O)c(-c3ccccc3)coc2c1 [Ipriflavone],1.04,1.07,0.978,0.859
CCOC(=O)OC(C)OC1=C(C(=O)Nc2ccccn2)N(C)S(=O)(=O)c2ccccc21 (configuration not stated) [Ampiroxicam],0.999,0.988,1,0.986
Cn1c(=O)cc(N2CCC[C@@H](N)C2)n(Cc2ccccc2C#N)c1=O [Alogliptin benzoate],0.981,0.971,0.991,0.992
C=CCOc1ccc(CC(=O)O)cc1Cl [Alclofenac],1.06,1.12,1,0.959
Cc1cccc(C)c1OCC(=O)N[C@@H](Cc1ccccc1)[C@@H](O)C[C@H](Cc1ccccc1)NC(=O)[C@H](C(C)C)N1CCCNC1=O [Lopinavir],1.06,1.07,1.01,1.01
Cn1cc([S+](C)[O-])c(=O)c2ccc(F)cc21 (configuration not stated) [Flosequinan],1.04,1.03,0.992,0.99
CN[C@@H]1CCc2[nH]c3ccc(C(N)=O)cc3c2C1 [Frovatriptan succinate],1.02,1.02,1,1
CCCCCCNC(=O)n1cc(F)c(=O)[nH]c1=O [Carmofur],0.0803 (active),0.0792 (active),0.806,0.717
CCOC(=O)Nc1ccc(NCc2ccc(F)cc2)nc1N [Flupirtine],1.08,1.05,1,0.979
CC(NN)c1ccccc1 (configuration not stated) [Mebanazine],0.898,0.871,1,0.99
C[C@@H]1C[C@H]2[C@@H]3C[C@H](F)C4=CC(=O)C=C[C@]4(C)[C@@]3(F)[C@@H](O)C[C@]2(C)[C@@]1(O)C(=O)COC(=O)C(C)(C)C [Flumethasone pivalate],0.995,1,0.999,1
Cc1ccc(S(=O)(=O)NCl)cc1 [Chloramine-T hydrate],1,0.997,0.996,1
CC(C)(C)C(O)/C=C/c1ccc2c(c1)OCO2 (configuration not stated) [Stiripentol],1.01,1.02,1,0.93
CC(C)CN(C[C@@H](O)[C@H](Cc1ccccc1)NC(=O)O[C@H]1CCOC1)S(=O)(=O)c1ccc(N)cc1 [Amprenavir],1.01,1.06,0.995,0.995
O=C1Nc2ccccc2C1(c1ccc(O)cc1)c1ccc(O)cc1 [Oxyphenisatin],1.04,1.04,0.994,0.99
Oc1ccc(C2CNCCc3c2cc(O)c(O)c3Cl)cc1 (configuration not stated) [Fenoldopam],0.995,0.992,0.985,0.978

SMILES,growth AUC normalised to DMSO control (P. vulgatus RND KO),growth AUC normalised to DMSO control (P. vulgatus WT),growth AUC normalised to DMSO control [1],growth AUC normalised to DMSO control [2]
Nc1nc(CC(=O)Nc2ccc(CCNC[C@H](O)c3ccccc3)cc2)cs1 [Mirabegron],1,0.989,0.991,1
Cc1cn(-c2cc(NC(=O)c3ccc(C)c(Nc4nccc(-c5cccnc5)n4)c3)cc(C(F)(F)F)c2)cn1 [Nilotinib],1.03,1.05,0.994,0.984
CC(C)c1nc(CN(C)C(=O)N[C@H](C(=O)N[C@@H](Cc2ccccc2)C[C@H](O)[C@H](Cc2ccccc2)NC(=O)OCc2cncs2)C(C)C)cs1 [Ritonavir],1.04,1.04,0.998,0.97
COC(=O)N/N=C/c1c[n+]([O-])c2ccccc2[n+]1[O-] [Carbadox],0.0197 (active),0.0112 (active),0.558,0.591
CC(C)OC(=O)C(C(=O)OC(C)C)=C1SC=CS1 [Malotilate],0.988,0.977,1,0.899
C[C@H](NCc1ccc(OCc2cccc(F)c2)cc1)C(N)=O [Safinamide],1.02,1.01,0.986,1
Nc1cc(C(Cl)=C(Cl)Cl)c(S(N)(=O)=O)cc1S(N)(=O)=O [Clorsulon],1.02,0.998,1,0.999
Cn1c([N+](=O)[O-])cnc1COC(N)=O [Ronidazole],0.0102 (active),0.00777 (active),0.999,0.923
CN1CCN(c2c(F)cc3c(=O)c(C(=O)O)cn4c3c2OCN4C)CC1 [Marbofloxacin],0.0125 (active),0.0111 (active),0.00445 (active),0.00216 (active)
O=C(c1cc(O)c(O)c(O)c1)c1ccc(O)c(O)c1O [Exifone],0.975,0.993,0.986,0.995
O=C1c2c(O)ccc(O)c2C(=O)c2c(NCCNCCO)ccc(NCCNCCO)c21 [Mitoxantrone dihydrochloride],1.11,1.04,1,0.999
Cc1nc2n(c(=O)c1CCN1CCC(c3noc4cc(F)ccc34)CC1)CCCC2O (configuration not stated) [Paliperidone],0.976,0.958,0.997,0.985
Cc1cc(NS(=O)(=O)c2ccc(N)cc2)nc(C)n1 [Sulfisomidine],1.03,1.03,1,0.995
CC(C)c1ccc2oc3nc(N)c(C(=O)O)cc3c(=O)c2c1 [Amlexanox],1.02,1.01,0.996,0.971
Cc1ccc(O)c([C@H](CCN(C(C)C)C(C)C)c2ccccc2)c1 [Tolterodine tartrate],1.01,1.01,1,0.971
COc1ccc(CNc2nc(N3CCC[C@H]3CO)ncc2C(=O)NCc2ncccn2)cc1Cl [Avanafil],1,1.03,1.01,0.962
CCCCS(=O)(=O)N[C@@H](Cc1ccc(OCCCCC2CCNCC2)cc1)C(=O)O [Tirofiban hydrochloride],0.994,0.99,0.989,0.964
COC(=O)C1=C(C)NC(C)=C(C(=O)O[C@H]2CCN(Cc3ccccc3)C2)[C@H]1c1cccc([N+](=O)[O-])c1 [Barnidipine Hydrochloride],1.1,1.11,0.998,0.961
NC(N)=Nc1nc(CSCCN/C=N/S(=O)(=O)c2ccc(Br)cc2)cs1 [Ebrotidine],0.995,1.01,0.998,0.987
CCN1CCN(Cc2ccc(Nc3ncc(F)c(-c4cc(F)c5nc(C)n(C(C)C)c5c4)n3)nc2)CC1 [Abemaciclib],0.994,0.961,1,0.909
CC1(C)S[C@@H]2[C@H](NC(=O)[C@H](N)c3ccccc3)C(=O)N2[C@H]1C(=O)OC1OC(=O)c2ccccc21 (some centres not stated) [Talampicillin hydrochloride],0.00561 (active),0.00787 (active),0.00491 (active),0.00469 (active)
